# Data reported in PubChem BioAssay AID504332 (National Center for Advancing Translational Sciences (NCATS), 2011).
# In all, about 350,000 compounds went through this assay and about 31,000 (8.9%) were called active. About 15% were inconclusive and are not listed. Shown is part of a subset that was picked to be rich in actives. Unmarked numbers belong to inactive results. Calls follow the shape of the dose curve; as a rule, active = well fitted inhibition curve with a large enough effect; inconclusive = small, poorly fitted or top-dose-only effect; inactive = no such curve, though single readings can be large or run the other way.
# Target: Histone-lysine N-methyltransferase EHMT2 (Homo sapiens) (UniProt Q96KQ7)
# Experiment: qHTS Assay for Inhibitors of Histone Lysine Methyltransferase G9a; also: nearly all actives have a fitted effect of over 75% in size
# Conditions: G9a H3K9 monomethylation, AlphaScreen, 2 h; series mostly up to 59 µM; activity, negative = inhibition: at the top concentration
# Procedure, shortened: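 Enzyme 20 nM + cpd, 15 min RT; add b-H3K9 pep 500 nM / SAM 20 uM; 2 h RT; anti-H3K9me1 Ab 0.5 ug/mL + SA donor / anti-rabbit acceptor beads 20 ug/mL each, 10 min; AlphaScreen read.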
# % is scaled to controls: 0 for no effect and ±100 for the full control effect; potency is read from the fitted curve at half-maximal effect.
# Histone-lysine N-methyltransferase EHMT2 (Homo sapiens), sequence (Q96KQ7 913-1193 limits assumed): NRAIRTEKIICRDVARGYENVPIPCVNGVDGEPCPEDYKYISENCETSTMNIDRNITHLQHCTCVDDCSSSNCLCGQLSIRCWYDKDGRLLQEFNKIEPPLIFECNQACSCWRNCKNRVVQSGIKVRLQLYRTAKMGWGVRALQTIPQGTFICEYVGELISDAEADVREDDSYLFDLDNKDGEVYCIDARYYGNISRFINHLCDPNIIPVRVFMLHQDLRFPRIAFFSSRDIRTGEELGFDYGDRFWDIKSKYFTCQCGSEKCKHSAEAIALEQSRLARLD
Compound,"activity, negative = inhibition",Potency
Cn1c(COc2ccccc2C(C)(C)C)nc2ccccc21,-0.125%,–
COc1ccc([C@H]2CC(=O)C=C(c3ccc(OC(F)(F)F)cc3)C2)cc1OC,-10% [at 2.33 µM],–
Cc1nn(Cc2ccc(F)cc2)c(C)c1NC(=O)c1cc(CC(C)C)on1,-7.61%,–
Cc1ccc(C)c(N2CCN(C(=O)CCc3c(C)nc4c(c3C)c(=O)n(C)c(=O)n4C)CC2)c1,0.908%,–
CC(C)OC(=O)CN1C(=O)c2ccccc2C1=O,-1.86% [at 12.7 µM],–
Cc1ccc2[nH]c(=O)c(-c3nc4c(C)cccn4c3NCc3ccco3)cc2c1,23.2%,–
O=C(Nc1ccc2ccccc2c1)/C(=C/c1cccc(Br)c1)NC(=O)c1ccco1,11.4% [at 102 µM],–
CCOC(=O)CSc1ncc(-c2cccc(Cl)c2)cn1,115% [at 102 µM],–
COc1cccc(N2CC(NC(=O)/C=C\c3ccccc3)CC2=O)c1 (configuration not stated),2.58%,–
N/C(=N\OS(=O)(=O)c1cccc([N+](=O)[O-])c1)c1ccncc1,–,10 µM (active)
CCOc1ccc(/C=N/Nc2nncc(-c3ccccc3)n2)cc1OC,16% [at 102 µM],–
COc1ccc(Nc2cc(=O)n(-c3ccccc3)c3c2c(=O)n(C)c(=O)n3C)cc1,-9.11% [at 102 µM],–
CNC(=O)COc1ccc(S(=O)(=O)Nc2ccccc2)cc1,–,50.1 µM (active)
COc1ccccc1C(=O)COC(=O)CSCC(=O)Nc1cc(C)on1,-33.7% [at 102 µM],–
CCc1ccc(S(=O)(=O)NCC(O)COc2ccc(OC)cc2)cc1 (configuration not stated),-5.83% [at 102 µM],–
COC(=O)c1ccc(COc2ccc(/C=C/C(=O)c3ccc(OC)c(CSCC(=O)O)c3)cc2OC)cc1,–,39.8 µM (active)
CCCOc1ccccc1-c1nc(SCCC(=O)O)n[nH]1,–,11.2 µM (active)
CC[C@H](C)C(=O)N[C@H]1CCCN1C(=O)/C=C/c1ccccc1,11.1% [at 2.33 µM],–
Cc1cc(F)ccc1NC(=O)C(C)n1c2ccccc2c2nc(=O)cc(C)n21 (configuration not stated),7.01% [at 102 µM],–
CCOc1ccccc1-c1nc(CN2CCC(C(=O)N3CCOCC3)CC2)c(C)o1,–,89.1 µM (active)
CCn1c(=O)c(C(=O)NCc2ccc3c(c2)OCO3)c(O)c2ccccc21,8.89% [at 0.501 µM],–

Compound,"activity, negative = inhibition",Potency
CCn1cc(C(=O)N(C)Cc2ccccc2)c(=O)c2cc(S(=O)(=O)N3CCCCCC3)ccc21,10.3%,–
COc1ccc(N(C(=O)c2cccnc2)S(=O)(=O)c2ccc3c(c2)n(C)c(=O)n3C)cc1,-0.924% [at 12.7 µM],–
CN1C(=O)/C(=C/c2ccco2)SC1=Nc1cccc(C(=O)O)c1,–,28.2 µM (active)
O=C(NCc1cccnc1)C(=O)Nc1nc(-c2ccccc2)cs1,-6.58%,–
COc1ccc(-n2c(SCC(=O)Nc3ccc(Cl)c(C)c3)nc3n[nH]c(C)c3c2=N)cc1,8.7%,–
O=C(NCCCc1ccccc1)c1ccc2c(c1)sc1nc(-c3ccc(F)cc3)cn12,-17.8%,–
COc1ccc(NC(=O)CSc2nccn2C2CCCC2)cc1OC,9.83%,–
CCOc1cc(-c2nnc(SCC(=O)NC3CCCC3)nc2-c2ccc(OC)c(OCC)c2)ccc1OC,–,11.2 µM (active)
Nc1ccc(-c2nnc(-c3ccc(-c4ccccc4)cc3)o2)cc1,–,7.08 µM (active)
CN1C/C(=C/c2cccs2)C(=O)/C(=C\c2cccs2)C1,1.72% [at 12.7 µM],–
Cc1ccccc1CCNC(=O)C1CCN(c2nc3ccccc3nc2C(F)(F)F)CC1,6.11%,–
Cn1c(-c2ccco2)nc2cc3ccccc3cc21,8.95% [at 0.0925 µM],–
Cc1ccc(Cl)cc1N(C)C(=O)C1CCCN(c2ncnc3onc(-c4ccc(F)cc4)c23)C1 (configuration not stated),-6.61%,–
CCN(CC)CCNC(=O)CN1N=C(c2ccc(OC)cc2)CCC1=O,-2.08%,–
Cn1c(=O)c2c(SCC(=O)N3CCc4ccccc43)nc(-c3ccc(Cl)cc3)nc2n(C)c1=O,0.591%,–
O=C(OCC(=O)N1CCCC1=O)c1cc(S(=O)(=O)N2CCOCC2)ccc1Cl,-46.3% [at 102 µM],–
O=C(COC(=O)c1ccc([N+](=O)[O-])cc1Cl)NC(=O)c1ccccc1,-29.5% [at 102 µM],–
O=c1c(=O)n(Cc2c(F)cccc2Cl)ccn1Cc1ccccc1,-38%,–
CCCSc1ncc(Cl)c(C(=O)Nc2sc3c(c2C(=O)NCCOC)CCCC3)n1,-44.5%,–
CCOC(=O)c1ccccc1NC(=O)c1nn(-c2ccc(OC)c(Cl)c2)c(=O)c2c1c1ccccc1n2C,-23.6%,–
Cc1ccc(CNC(=O)C2(C(F)(F)F)C/C(=C\Cc3ccccc3)CCCO2)o1 (configuration not stated),–,28.2 µM (active)
